D1 agonist: human D1 receptor agonism; P21728; HEK293 T-REx D1 cells, calcium flux, agonist mode; activation, % at 2 µM; actives 1% (n = 360,000); AID 504660; also: 0% is about no effect
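Tetracycline-induced HEK293 TREx D1 cells, force-coupled to calcium signalling, were dye-loaded with a no-wash calcium kit. Compound was pin-added after a 10 s baseline. Fluorescence was read kinetically at 1 cycle/s for 180 s, with calcium rises flagged as agonism.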
D1 antagonist: antagonists of human D1 dopamine receptor; P21728; HEK293 TREx D1 cells, calcium flux, dopamine EC80; hits give low values; activity change, negative = inhibition, % at 10 µM; actives 3.2% (n = 360,000); AID 504652; in the data active = activity change below about -30%; also: % is scaled to controls: 0 for no effect and ±100 for the full control effect
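Using tetracycline-induced force-coupled D1 Hek293 cells and a calcium dye, signals were followed for 180 s after compound, then for 180 s after EC80 dopamine, to detect inhibitors.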
TRHR PAM: allosterically enhances the human TRH receptor. P34981. TRHR cells, fluo-8 calcium fluorescence, EC20 TRH enhancement. enhancement, % at 2 µM. actives 0.66% (n = 360,000); in the data active = enhancement above about 30%; also: 0% is about no effect
Target sequence (P34981 whole entry, looked up): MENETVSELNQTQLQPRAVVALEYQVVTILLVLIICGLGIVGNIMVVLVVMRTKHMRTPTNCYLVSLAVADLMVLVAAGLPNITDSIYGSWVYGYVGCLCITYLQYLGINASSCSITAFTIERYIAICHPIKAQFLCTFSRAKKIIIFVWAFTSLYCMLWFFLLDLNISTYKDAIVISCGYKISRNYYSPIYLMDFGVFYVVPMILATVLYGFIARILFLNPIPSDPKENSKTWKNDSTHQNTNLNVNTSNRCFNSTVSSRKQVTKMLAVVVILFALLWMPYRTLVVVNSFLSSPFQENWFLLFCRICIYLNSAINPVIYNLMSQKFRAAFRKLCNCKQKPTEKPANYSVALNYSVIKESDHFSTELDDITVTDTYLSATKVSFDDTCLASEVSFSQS
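Enhancer read-out: after compound pinning and an initial kinetic agonist-mode read, an EC20 of TRH (10 nM final) was injected and fluo-8 calcium signal (Ex 480/Em 530) followed at 1 s/cycle for 100 cycles in TRHR-expressing cells.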
D1 potentiator: human D1 dopamine receptor positive modulation | P21728 | HEK293 TREx D1 cells, calcium flux, dopamine EC20 potentiation | potentiation, % at 10 µM | actives 0.036% (n = 360,000); in the data active = potentiation above about 30%; also: 0% is about no effect
TRHR agonist: activates the human TRH receptor; P34981; AID 493084; activation, % at 2 µM; TRHR cells, calcium flux fluo-8, FDSS agonist mode; actives 0.18% (n = 360,000); also: 0% is about no effect
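TRHR-expressing cells, plated overnight in medium with 10% serum, were loaded with fluo-8 calcium dye at room temperature. After a 10 s baseline, library compound was pin-added and calcium release was recorded kinetically (ex 480/em 530) as agonist response.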
Numbers without * were called inactive; ! = not confirmed by another sample. An excerpt weighted towards active compounds, which were near 4.7% of everything screened. Rule as the data show it, unless noted: active = activation above about 30%; inactive = the rest.

SMILES	D1 agonist	D1 antagonist	TRHR PAM	D1 potentiator	TRHR agonist
COC(=O)c1ccc(OCC2c3cc(OC)c(OC)cc3CCN2C(=O)c2cccc(C)c2)cc1 (configuration not stated)	3	-33*	-4	-2	0
O=C(Nc1ccc(F)cc1)C1CCC(N2C(=O)c3ccccc3C2=O)CC1 (configuration not stated)	7	-30*	-1	0	1
COc1ccc(C2(CNC(=O)C(=O)Nc3ccc(F)cc3)CCCC2)cc1OC	-1	6	32*	-1	1
COc1ccc(C2c3c4c(n(C)c3CCN2C)CCN(C)C4c2ccc(OC)cc2)cc1 (configuration not stated)	2	-31*	-5	-2	2
CC1(C)Cc2c(cnn2-c2ccc(F)cc2)C(NC(=O)CCC(F)(F)F)C1 (configuration not stated)	5	25	3	-5	0
O=C(NCc1ccc2c(c1)OCO2)c1ccc2c(c1)N(Cc1cccc(Cl)c1)C(=O)c1ccccc1S2=O (configuration not stated)	4	-1	-1	6	0
COc1ccc(NC(=O)c2c(C)oc3ccc(O)c(CN4CCN(Cc5ccccc5)CC4)c23)cc1Cl	0	1	7	0	0
COc1cccc(-c2ccc(NC(=O)C3CCCN(CCCn4cccn4)C3)cc2)c1 (configuration not stated)	38*	-12	-5	-11	3
CCOc1ccc(C2c3c(oc4ccc(C)cc4c3=O)C(=O)N2c2nc(C)c(C)s2)cc1OC (configuration not stated)	-1	14	-4	-1	1
Cc1ccc(C)c(-n2cc(CNC(C)Cn3cncn3)c(-c3ccccc3)n2)c1 (configuration not stated)	2	-10	-2	-1	0
COc1ccc(-c2cc(C(=O)NCc3ccccc3)no2)cc1OC	37*	2	25	0	-1
Cc1ccc(C2(C)NC(=O)N(CC(=O)Nc3ccccc3N3CCCC3)C2=O)cc1 (configuration not stated)	47*	5	26	5	-1
CSc1ccc(CCNC(=O)c2sc3ncccc3c2-n2cccc2)cc1	16	-2	-2	0	0
CN1CCN(NC(=O)Nc2cccc(Cl)c2Cl)CC1	1	-2	2	-4	3
CCOC(=O)N1CCN(C(=O)C(C)N(c2ccc(Oc3ccccc3)cc2)S(C)(=O)=O)CC1 (configuration not stated)	10	-4	-7	-8	0
CC(C(O)c1ccc(O)cc1)N1CCC(Cc2ccccc2)CC1 (configuration not stated)	7	-50*	-5	-3	0
CCc1ccc(-c2csc(-c3cc4cc(Br)ccc4oc3=O)n2)cc1	7	-4	1	-4	1
Cc1cccc(C(=O)NNC(=O)c2ccc(Br)cc2)c1	2	-5	5	1	0
Cc1ccc(C)c(N2CCN(CCCNC(=O)Cn3cc4c(n3)CCC(C)C4)CC2)c1 (configuration not stated)	48*	-2	7	-6	0
COC(=O)c1scc(-c2ccc(C)cc2)c1S(=O)(=O)N1CCN(c2cccc(Cl)c2)CC1	2	-8	4	0	1
Cc1cccc(OCc2nnc(SCC(=O)NCC3CCCO3)n2C)c1 (configuration not stated)	-2	7	37*	-2	0
COc1ccccc1N1CCN(S(=O)(=O)c2ccccc2)CC1	4	-10	-2	-3	-2
CCOC(=O)Cc1cc(-c2ccccc2)nc2ccc3ccccc3c12	10	-36*	0	-12	4
COc1ccccc1N1CCN(CCCNC(=O)Nc2ccccc2C)CC1	2	-42*	-12	-8	0
CC(=O)Nc1cccc(C(=O)OCc2ccc(C(=O)Oc3ccc(Cl)cc3)cc2)c1	9	-32*	3	-7	3
COc1ccc(CNC(=O)c2cc3c(=O)n(C)c4ccccc4c3n2C)c(OC)c1	3	11	5	-3	0
Cc1cccc(OCC(=O)N/N=C\c2cn(C)c3ccccc23)c1	22	-34*	1	-1	0
CN(c1ccc(C(=O)N2CCCCC2)cc1)S(=O)(=O)c1ccccc1	17	-36*	12	4	0
COc1ccccc1CNC(=O)c1ccc(CS(=O)(=O)c2ccccc2OC)o1	3	-89*	-1	-7	0

Source: PubChem BioAssay
